esBAF inh: blocks esBAF chromatin remodeling in mouse ES cells. Bmi1-luciferase knock-in reporter, 24 h; 100% = twice the neutral-well signal. reporter increase, % at 12.5 µM. 2% of 350,000 active. AID 602393; in the data active = activation above about 40%; inconclusive = no clear call, values can overlap the other calls;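 also: 0% = median of the plate's neutral control wells and 100% = double that signal; a rise in the Bmi1 reporter signal indicates esBAF inhibition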
miR-122 sensor: blocks miR-122 activity in Huh7 sensor cells | Huh7 miR-122 Renilla luciferase sensor, 48 h; neutral wells = 0, positive control = 100 | activation (reporter increase), % at 12.5 µM | 0.3% of 340,000 active;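 active = mean replicate activation score at least 90 and every replicate individually at or above 90; inconclusive = only one of the two criteria met; inactive = neither criterion met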;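 also: higher luciferase means less miR-122 activity so hits act as miR-122 inhibitors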
Wnt act: activators of Wnt/beta-catenin signaling | 1.2% of 300,000 active | activation, % at 9.35 µM | Wnt/beta-catenin reporter cell assay, activator, plate reader; in the data active = activation above about 30%, passing the limit was not always enough; inconclusive = no clear call, values can overlap the other calls;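 also: 0% = neutral control wells and 100% = positive control wells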
MITF TRPM1 HTS: activators of MITF-driven TRPM1 promoter activity in SK-MEL-5 cells; SK-MEL-5 TRPM1-promoter luciferase, 24 h; % of positive control, neutral wells = 0; activation, % at 12.5 µM; 0.75% of 300,000 active; AID 588334;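 active = mean activation of at least 80% with every replicate also reaching 80%; inconclusive = mean reaches 80% but some replicate falls short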;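 also: 0% = neutral control wells and 100% = parthenolide positive control wells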
Env fusion inh: inhibitors of HIV Env-mediated cell fusion; HeLa-JRFL Env/CEM21 cell fusion, luciferase; inhibition, % at 12.3 µM; 1.1% of 360,000 active; AID 651610;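 active = mean replicate inhibition score of at least 50 and every replicate individually at or above 50; inconclusive = only one of the two criteria met; inactive = mean below 50 and not all replicates reaching 50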;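 also: 0% = plate neutral controls and 100% = maraviroc near 300 nM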
Active calls of the source: *; ? = inconclusive; nt = not tested or not shown; [ ] = dose if it differs, or a comment. Only some compounds are listed: those with a hit (about 3.4% of all), similar ones and a draw of the others.

SMILES | esBAF inh | miR-122 sensor | Wnt act | MITF TRPM1 HTS | Env fusion inh
C=CCOc1ccc(/C=C/C(C)=N\O)cc1 | 34 | -10 | 38* | nt | -406
CCCN(C)C[C@H]1Oc2cc(C#Cc3cccc(OC)c3)ccc2S(=O)(=O)N([C@H](C)CO)C[C@H]1C | -7 | 49[16.7 µM] | nt | nt | -8[16.7 µM]
O=S(=O)(c1ccc(F)cc1)N1CCCCN2[C@@H](CO)[C@@H](c3ccc(-c4ccccc4)cc3)[C@@H]2C1 | nt | -29[16.7 µM] | nt | nt | nt
COc1ccc(C(=O)Nc2nc(CC(=O)NCc3c(F)cccc3F)cs2)cc1 | ? | -1 | ? | nt | -26
CC(CC(=O)Nc1nc2ccccc2[nH]1)c1ccccc1 (configuration not stated) | 70* | 3 | 2 | 60 | nt
C[C@@H]1CN([C@H](C)CO)C(=O)c2cccc(NS(=O)(=O)c3ccc(F)cc3)c2O[C@@H]1CN(C)Cc1ccc(C(F)(F)F)cc1 | 0 | 3[16.7 µM] | nt | nt | 77*[16.7 µM]
CCOC(=O)c1cccc(N/C=C/C(=O)c2ccc(OC)c(OC)c2)c1 | 53* | -2 | nt | 25 | nt
O=C(COc1ccccc1Cl)Nc1ccc2c(c1)OCCO2 | 49* | -2 | nt | 54 | nt
CCc1ccc(NC(=O)NC2CCCCCCC2)cc1 | 58* | 14 | 19 | 95* | -222
Cn1cc(Cl)c(C(=O)Nc2nc3ccc(Cl)cc3s2)n1 | 112* | 3 | nt | 64 | nt
Cc1ccc(-c2cn3cccnc3n2)cc1 | 36 | -5 | ? | 84* | -30
CCOC(=O)/C(C#N)=C/c1ccc(-c2ccsc2C(=O)OC)o1 | 54* | -5 | -3 | nt | -49
Cc1ccc(OCc2cc(C(=O)N(CCO)Cc3cccs3)no2)cc1C | 84* | 4 | 27 | 86* | -40
CO[C@H]1CN(C)C(=O)c2ccc(NC(=O)Cc3ccccc3)cc2OC[C@@H](C)N(C)C[C@@H]1C | 1 | nt | nt | nt | 11[16.7 µM]
COc1ccc(CN(C)C[C@H]2Oc3ccc(NC(=O)NC4CCCCC4)cc3C(=O)N([C@@H](C)CO)C[C@H]2C)cc1 | 0 | 5[16.7 µM] | nt | nt | nt
COC(=O)C1(C(=O)OC)C[C@H](c2ccc(OC)cc2)N(Cc2ccccc2OC)[C@@H]1c1cccs1 | nt | nt | -4 | nt | 92*
Nn1c(SCc2ccc(F)cc2)nnc1-c1ccccn1 | nt | 2 | 22 | nt | -2
O=C(Nc1ccc2c(c1)OC1(CCCC1)O2)C1CC1 | 42* | -1 | nt | 37 | nt
COc1cccc(OCc2cc(C(=O)N(C)CCC3CCCCO3)no2)c1 (configuration not stated) | 35 | -2 | 7 | 34 | nt
Cc1cccc(-c2ccc([C@@H]3[C@@H](CO)N4CCCCN(C(=O)NC(C)C)C[C@@H]34)cc2)c1 | -2 | 2[16.7 µM] | nt | nt | nt
CN(C)CC(=O)N1[C@@H]2c3ccc(C4=CCCC4)c(=O)n3C[C@H]1[C@H](CO)[C@H]2C(=O)NCC1CC1 | 4 | -4[16.7 µM] | nt | nt | nt
O=c1c2ccccc2nc2sc(Nc3ccc(F)cc3)nn12 | ? | -3 | 29 | 51 | -132
CCCNC(=O)C[C@@H]1CC[C@H]2[C@H](COc3ccc(NC(=O)Cc4cccs4)cc3C(=O)N2C)O1 | -1 | 207*[16.7 µM] | nt | nt | 2[16.7 µM]
O=[N+]([O-])c1ccccc1C=CC=NN=Cc1ccccc1O | nt | nt | 71* | 31 | -43
CSc1nc2sc(-c3ccccc3)cc2c(=O)n1N | 57* | 12 | nt | 15 | nt
SMILES | esBAF inh | miR-122 sensor | Wnt act | MITF TRPM1 HTS | Env fusion inh
CN(C)CC(=O)N[C@@H]1C=C[C@@H](CC(=O)NCc2ccc(Cl)cc2)O[C@H]1CO | 1 | nt | nt | nt | 6[16.7 µM]
Cc1ccc(NC(=O)COC(=O)CCC(=O)c2cccs2)c(Br)c1 | 6 | nt | 1 | 8 | nt
O=C(NCc1ccc(F)cc1)c1noc2c1CCCC2 | nt | nt | -1 | 27 | nt
O[C@@H]1COC(Nc2ccc(N=Nc3ccccc3)cc2)C[C@@H]1O (some centres not stated) | nt | nt | 46* | nt | -66
c1csc(-c2nc(CN3CCSCC3)cs2)c1 | -49 | -7 | 43* | -9 | 7
CC1=C(C(=O)Nc2ccccn2)C(c2cn(C)nc2C)C2=C(CCCC2=O)N1 (configuration not stated) | nt | nt | 3 | 5 | -2
C[C@@H]1CCCCO[C@H](CN(C)Cc2ccncc2)[C@H](C)CN([C@@H](C)CO)C(=O)c2cc(NC(=O)Nc3cccc4ccccc34)ccc2O1 | -3 | 5[16.7 µM] | nt | nt | -57[16.7 µM]

Source: PubChem BioAssay (Broad Institute)
